Screening results: PubChem, National Center for Advancing Translational Sciences (NCATS)
BAZ2B block – BAZ2B (human) inhibition; AlphaScreen BAZ2B-H3K14Ac peptide displacement; 4.4% of 360,000 active; Potency, µM (top dose mostly 114 µM), hits mostly inhibitors; Q9UIF8; also: nearly all actives have a fitted effect of over 60% in size
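In this displacement format the biotinylated H3(5-23) peptide acetylated at Lys14 serves as ligand at 50 nM, with BAZ2B at 50 nM in PBS pH 7.4 containing 0.01% Tween-20. Donor and acceptor beads are 10 ug/mL final.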
GLS inh – blocks human kidney-isoform glutaminase activity. O94925. GLS enzymatic activity, qHTS titration. Potency, µM (titrated, usually from 45.5 µM), hits mostly inhibitors. 0.21% of 410,000 active. AID 624170
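hKGA in 45 mM KH2PO4 pH 8.2, 0.02% Tween-20 with pin-transferred compounds; 1 mM L-glutamine (stock) plus glutamate oxidase/HRP/Amplex Red coupling added. Fluorescence read initially and after 30 min at RT.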
G9a inh – blocks human histone lysine methyltransferase G9a; Q96KQ7; 8.8% of 350,000 active; G9a H3K9 monomethylation, AlphaScreen, 2 h; Potency, µM (series often up to 102 µM), usual class: inhibitors; also: nearly all actives have a fitted effect of over 75% in size
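Enzyme 20 nM + cpd, 15 min RT; add b-H3K9 pep 500 nM / SAM 20 uM; 2 h RT; anti-H3K9me1 Ab 0.5 ug/mL + SA donor / anti-rabbit acceptor beads 20 ug/mL each, 10 min; AlphaScreen read.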
HP1b binding inh – HP1-beta chromodomain-methylated histone interaction inhibition; Potency, µM (top dose mostly 114 µM), most hits filed as inhibitors; AID 540317; AlphaScreen HP1-beta / biotin-H3K9me3 peptide binding; 0.56% of 390,000 active; also: nearly all actives have a fitted effect of over 70% in size
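AlphaScreen: HP1-beta (50 nM) preformed 30 min with biotin-H3(1-18)K9me3 peptide (50 nM) in PBS pH 7.4, 0.01% Tween-20. Compound added for 30 min at RT, then streptavidin donor/nickel chelate acceptor beads (10 ug/mL) for 30 min.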
JMJD2A Tudor – inhibitors of human JMJD2A Tudor domain; O75164; AlphaScreen JMJD2A-Tudor / H3K4me3 peptide binding; Potency, µM (top dose mostly 114 µM), usual class: inhibitors; 4.4% of 390,000 active; AID 504339; also: nearly all actives have a fitted effect of over 50% in size
Target sequence (O75164 whole entry, looked up, the tested form may be a part): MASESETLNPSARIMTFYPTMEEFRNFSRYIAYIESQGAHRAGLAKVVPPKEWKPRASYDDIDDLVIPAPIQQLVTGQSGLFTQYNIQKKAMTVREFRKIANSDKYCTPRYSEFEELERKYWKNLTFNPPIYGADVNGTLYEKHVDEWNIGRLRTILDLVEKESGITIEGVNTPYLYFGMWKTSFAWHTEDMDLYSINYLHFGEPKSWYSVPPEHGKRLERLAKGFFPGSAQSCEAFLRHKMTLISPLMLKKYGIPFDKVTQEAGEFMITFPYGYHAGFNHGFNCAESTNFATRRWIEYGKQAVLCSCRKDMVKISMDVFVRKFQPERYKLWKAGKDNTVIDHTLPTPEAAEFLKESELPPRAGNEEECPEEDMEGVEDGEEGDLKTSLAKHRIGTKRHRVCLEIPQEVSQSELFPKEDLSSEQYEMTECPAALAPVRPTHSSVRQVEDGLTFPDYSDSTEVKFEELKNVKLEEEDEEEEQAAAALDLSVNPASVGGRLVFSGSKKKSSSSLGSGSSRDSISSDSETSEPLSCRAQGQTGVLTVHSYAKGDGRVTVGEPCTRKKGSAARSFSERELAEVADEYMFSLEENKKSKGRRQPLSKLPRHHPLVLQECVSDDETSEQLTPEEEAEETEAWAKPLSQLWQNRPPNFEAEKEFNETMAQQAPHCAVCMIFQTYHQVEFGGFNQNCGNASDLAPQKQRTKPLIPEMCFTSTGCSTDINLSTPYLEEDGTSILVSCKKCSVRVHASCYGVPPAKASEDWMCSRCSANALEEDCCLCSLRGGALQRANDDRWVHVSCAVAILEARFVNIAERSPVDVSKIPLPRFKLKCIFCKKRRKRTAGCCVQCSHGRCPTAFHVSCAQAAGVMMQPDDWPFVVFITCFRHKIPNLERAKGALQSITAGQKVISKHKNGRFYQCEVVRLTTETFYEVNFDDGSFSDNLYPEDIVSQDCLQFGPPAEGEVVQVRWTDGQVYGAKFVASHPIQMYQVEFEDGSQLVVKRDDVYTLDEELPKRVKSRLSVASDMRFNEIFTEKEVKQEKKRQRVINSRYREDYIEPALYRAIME
Each line names hits and unclear results; the compound was inactive in the other large screens. Only some compounds are listed: those with a hit (about 10% of all), similar ones and a draw of the others. Calls follow the shape of the dose curve; as a rule, active = well fitted curve in the direction sought with a large enough effect; inconclusive = small, poorly fitted or top-dose-only effect, or another doubt; inactive = no such curve, though single readings can be large; an effect the other way counts as inactive or inconclusive.

OCCC1CN(Cc2c(F)cccc2Cl)CCN1C1CCCC1 (stereo unspecified)	none (no result: G9a inh)
COCCN(CCOC)Cc1c(C)[nH]c2ccccc2c1=O	none
COc1ccc(Cn2c(=S)[nH]c3ccsc3c2=O)cc1	G9a inh 8.9µM
O=C(Cn1cnc2c(nnn2-c2cccc(Cl)c2)c1=O)N1CCCC1	none
CC1=NN(C(=O)c2ccncc2)C(=O)C1N=Nc1ccc2ccccc2c1 (stereo unspecified)	HP1b binding inh 25µM, JMJD2A Tudor inconclusive (no result: BAZ2B block, G9a inh)
C=CCn1c(CCCOc2ccc(Cl)cc2Cl)n[nH]c1=S	G9a inh inconclusive
Cc1ccc(-n2c(C)cc(C=C3C(=O)CC(C)(C)CC3=O)c2C)cc1	HP1b binding inh inconclusive
CCCn1c(SCC(=O)N2CCCCC2)nnc1C(C)C	HP1b binding inh inconclusive, JMJD2A Tudor 25µM (no result: G9a inh)
COc1ccc(N=c2ssnc2Cl)cc1	BAZ2B block 45µM, G9a inh 1.3µM, HP1b binding inh inconclusive
Cc1ccc(-c2nnc(-c3ccc4ccccc4c3)o2)cc1	none (no result: BAZ2B block, G9a inh)
CCN(CC)c1nc(N2CCN(C)CC2)nc2ccccc12	none
Cc1ccc(C(=O)NC2(O)C(=O)c3ccccc3C2=O)cc1C	G9a inh 50.1µM
O=C1C(O)=CC(=C(c2ccccc2)c2ccccc2)c2ccccc21	HP1b binding inh 12.6µM, JMJD2A Tudor 14.1µM (no result: BAZ2B block, G9a inh)
CC1CCCN(CCOc2ccc(Br)cc2)C1 (stereo unspecified)	BAZ2B block inconclusive, G9a inh 10µM, JMJD2A Tudor 20µM
O=C(/C=C/Nc1ccc(F)cc1Br)c1ccccc1	none
Cc1ccc(OCC(O)Cn2c(N3CCOCC3)nc3c2c(=O)[nH]c(=O)n3C)cc1 (stereo unspecified)	none
COc1ccc(C(=O)On2c(-c3ccc(Br)cc3)nc3ccccc3c2=O)cc1	none
CCOC(=O)c1ccc(S(=O)(=O)NNS(=O)(=O)c2ccc(C)cc2)cc1	none
COc1ccc(-c2cn3c4c(sc3n2)CCCC4)cc1	BAZ2B block inconclusive, G9a inh 50.1µM (no result: GLS inh)
COc1ccccc1CN1C[C@@H]2C[C@@H](c3[nH]c4c(C)cccc4c3C)N3CCC[C@@]23C1=O	BAZ2B block inconclusive, G9a inh 45µM
Cc1ccc(NC(=O)COC(=O)C2CSC3(C)CCC(=O)N23)c(C)c1 (stereo unspecified)	none
CCOC(=O)C1CCN(Cc2ccc(OCc3ccccc3)cc2)CC1	G9a inh 28.2µM, HP1b binding inh inconclusive, JMJD2A Tudor 28.2µM
CSc1ccc(CN2CCN(Cc3ccc([N+](=O)[O-])cc3)CC2)cc1	BAZ2B block 28µM, G9a inh 32µM, HP1b binding inh inconclusive, JMJD2A Tudor inconclusive
COc1ccc(NC(=O)c2ccc(-c3ccc(C)c4ccccc34)o2)cc1	G9a inh 40µM
Cc1ccc2c(c1)NC(=O)C(CC(=O)NCCCN1CCN(C3CCCCC3)CC1)O2 (stereo unspecified)	G9a inh inconclusive (no result: GLS inh, HP1b binding inh, JMJD2A Tudor)
O=C(Oc1ccc(Cl)cc1)N1CCCCC1	none
O=C(CN1C(=O)NC(c2ccccc2)(c2ccccc2)C1=O)NCc1ccccc1	none
Cc1ccc(S(=O)(=O)N2CCN(C(=O)COC(=O)CCOc3ccccc3C)CC2)cc1	none
Cc1ccc(OCCSc2nnc(-c3ccncc3)n2C)cc1	G9a inh 40µM
C=CCc1ccc(OCC(O)CN2CCCCC2)c(OC)c1 (stereo unspecified)	G9a inh inconclusive
Cc1ccc(C(=O)NNC(=S)Nc2cccc3ccccc23)s1	G9a inh 35µM
CCc1cc(C(=O)Nc2sc(C)c(CC)c2C#N)no1	G9a inh 2.51µM
Cc1ccc(C(NC(=O)NC(C)c2ccccc2)C(Cl)(Cl)Cl)cc1F (stereo unspecified)	none
COc1ccc([N+](=O)[O-])cc1NC(=S)NC(NC(C)=O)C(Cl)(Cl)Cl (stereo unspecified)	G9a inh 40µM
c1cc(-c2nsc(-c3ccncc3)n2)ccn1	none
Cc1cc(=O)n(CC(=O)NC(C)c2ccccc2)c2c1c(C)nn2C (stereo unspecified)	BAZ2B block inconclusive, GLS inh inconclusive, HP1b binding inh inconclusive, JMJD2A Tudor inconclusive
CC1=C(C(=O)N(C(C)C)C(C)C)CC(CC(=O)NC2CCCCC2)C(=O)N1Cc1ccccc1 (stereo unspecified)	none (no result: BAZ2B block, G9a inh, HP1b binding inh, JMJD2A Tudor)
c1ccc2c(N3CCCCC3)nnc(N3CCCCC3)c2c1	none (no result: GLS inh, HP1b binding inh, JMJD2A Tudor)
CCN1CCN(CCOCCOc2ccccc2)CC1	BAZ2B block 79µM, HP1b binding inh inconclusive, JMJD2A Tudor 18µM (no result: G9a inh)
Cc1ccc(Cl)cc1NC(=O)CSc1sc2c(O)cc(=O)[nH]c2c1C#N	none
Oc1ccccc1N1CCN(CC(O)COCc2ccccc2Cl)CC1 (stereo unspecified)	BAZ2B block 50µM, G9a inh 10µM, HP1b binding inh inconclusive, JMJD2A Tudor 20µM
COCCCNCC(=O)c1c(N)n(Cc2ccccc2)c(=O)n(C)c1=O	BAZ2B block inconclusive, G9a inh inconclusive, JMJD2A Tudor 79µM
Cc1ccc(NC(=O)c2cccc(C(=O)Nc3ccc(C)c(C)c3)n2)cc1C	JMJD2A Tudor 22.4µM
O=c1[nH]c2ccc(S(=O)(=O)N3CCN(c4ccccc4F)CC3)cc2s1	G9a inh 14µM
CCc1nc(SCC(=O)Nc2ccc(C(=O)O)cc2)n[nH]1	G9a inh 44.7µM
CC(C)(C)C(=O)Nc1nnc2n1CCS2	none
O=C(O)Cn1c(-c2ccccn2)nc2ccccc21	G9a inh inconclusive, JMJD2A Tudor 50µM
CCOC(=O)C1CCN(C(=O)Nc2ccc(OCc3ccccc3)cc2)CC1	none
Oc1ccc2c(c1)OCC1(O)Cc3cc(O)c(O)cc3C21 (stereo unspecified)	GLS inh inconclusive, HP1b binding inh inconclusive, JMJD2A Tudor 20µM (no result: BAZ2B block)
CN(CC(=O)Nc1ccc(F)cc1)C(=O)COC(=O)/C=C/c1ccc(OC(F)F)cc1	none
O=C(CCCC(=O)N(CC(=O)NC1CCCC1)c1cccc(F)c1)Nc1ccccn1	none
CCCC(c1nnnn1CC(=O)OCC)N(Cc1cc2ccc(C)cc2[nH]c1=O)C1CCCC1 (stereo unspecified)	none
O=C1NN(c2ccccc2)C(=O)/C1=C\c1ccc2c(c1)OCO2	G9a inh 50.1µM, JMJD2A Tudor inconclusive
O=C(O)COc1ccc(/C=N/NC(=O)c2cn(-c3ccccc3)nc2-c2ccccc2)cc1	none
Cc1ccc(SCCN2CCN(C)CCC2=O)cc1	none
COc1ccccc1C(=O)Nc1nc2ccccc2s1	none
Cc1ccc(N(C(=O)c2ccncc2)C2C=CS(=O)(=O)C2)cc1 (stereo unspecified)	none
